Growth data for 27 molecules are collected here from PubChem BioAssay (NCI).

Compounds without any hit were thinned out: in the full panel of roughly 83,000, 20% have a hit.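 Cell lines were cultured in 96-well plates, exposed to a single compound concentration, and assessed for percent growth 48 hours later.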 Values without a mark were called inactive. Active and inactive are the calls of the source. How the source made its calls: active means growth percent below 10; inactive means the rest.

For this test, the system named is CCRF-CEM leukemia. The test is described as follows: NCI-60 one-dose screen, 48 h (100 = growth as untreated, 0 = no growth, -100 = all killed). Conditions: 10 µM unless noted.
Take `CN1C(=O)N(C)C2C1NN=c1s/c(=C\c3ccc(Cl)cc3Cl)c(=O)n12` (configuration not stated): the growth is 15%.

Take `COc1ccc2occ(C3=C(c4c[nH]c5ccccc45)C(=O)NC3=O)c2c1`: the growth was 51.9%.

Regarding `Cc1c(-c2csc(-n3nc(C(F)(F)F)cc3C(F)(F)F)n2)no[n+]1[O-]`, the growth is 95.7%.

Take `CN1C(=O)N(C)C2C1NN=c1s/c(=C\c3ccc([N+](=O)[O-])cc3)c(=O)n12` (configuration not stated): the growth was 70.4%.

With `O=C(N=Nc1c(O)[nH]c2ccccc12)c1oc2ccccc2c1CN1CCN(c2ccccc2)CC1`, the growth is 19.7%.

Regarding `COc1ccccc1C1=C(Br)C(=O)c2nc(C)ccc2C1=O`, the growth was 92%.

Take `Cc1cccc2c(=O)c3c(sc12)c(N1CCNCC1)nc1ccccc13`: the growth was 62.4%.

For `C=CCN1C(=O)/C(=c2\sc3n(c2=O)NC2C(N=3)N(CC)C(=O)N2CC)c2ccccc21` (configuration not stated), the growth is 24.4%.

Regarding `CC(C)Cn1c2c(c(=S)[nH]c1=O)CCC2`, the growth was 99.3%.

Turning to `CCCCN1CCN(c2ccc3nc(-c4ccc5nc(-c6ccc(C(F)(F)F)cc6)[nH]c5c4)[nH]c3c2)CC1`, the growth is -32.6% (active).

`CN1C(=O)N(C)C2C1NN=c1s/c(=C\c3c[nH]c4ccccc34)c(=O)n12` (configuration not stated): the growth was 16.2%.

Consider `Cc1ccc2c(n1)C(=O)C(Oc1ccc(Br)cc1)=CC2=O`, for which the growth is 62%.

Regarding `COc1cc(/C=C2\Oc3cc(OCCCN4CCCC4)ccc3C2=O)cc(OC)c1`, the growth was -24.4% (active).

Turning to `Cc1cccc(NC(=O)c2sc3nc4c(cc3c2N)CCCC4)c1C`, the growth is 7.79% (active).

As to `CCN1C(=O)N(CC)C2Nn3c(s/c(=C4\C(=O)N(C(C)C)c5ccccc54)c3=O)=NC21` (configuration not stated), the growth was 19.3%.

For `CCOC(=O)c1sc(-c2ccc(OS(=O)(=O)c3ccc(Br)s3)c(C=O)c2)nc1C`, the growth was 8.75% (active).

Consider `CNCCNc1nc2ccccc2c2c(=O)c3cccc(C)c3sc12`, for which the growth is 21%.

For the molecule `O=C(CN1C=NC2C(N3CCOCC3)=NC=NC21)c1ccc(Br)cc1` (configuration not stated), the growth was 105%.

Take `CCN1C(=O)N(CC)C2C1NN=c1s/c(=C3\C(=O)N(CC(C)(C)C)c4ccccc43)c(=O)n12` (configuration not stated): the growth was 10.2%.

`CCN1C(=O)N(c2ccccc2)C2NN=c3s/c(=C4\C(=O)N(C(C)C)c5ccccc54)c(=O)n3C21` (configuration not stated): the growth is 15.1%.

Regarding `COc1ccc(C2=C(c3cccc(OC)c3)C(=O)c3ccc(C)nc3C2=O)cc1`, the growth was 19.1%.

For the molecule `CN1C(=O)N(C)C2Nn3c(s/c(=C\c4ccc(Cl)cc4Cl)c3=O)=NC21` (configuration not stated), the growth is 49%.

Take `CCCN1C(=O)N(CCC)C2C1NN=c1s/c(=C3\C(=O)N(C(C)C)c4ccccc43)c(=O)n12` (configuration not stated): the growth is 45.8%.

Regarding `COC(=O)/C(CCC=C(C)C)=C1\[C@@H](OC(C)=O)C[C@@]2(C)[C@H]1CC(=O)[C@H]1[C@@]3(C)CC[C@H](NCc4ccccc4)[C@@H](C)[C@@H]3CC[C@@]12C`, the growth is 76.4%.

Consider `CCOC(=O)c1ccc(N=Cc2sc(=O)[nH]c2O)cc1`, for which the growth was 101%.

`COC(=O)c1c2c(c(C)[n+]([O-])c1C)C(=O)C(NCc1ccc(Br)cc1)=CC2=O`: the growth was 34.3%.

With `COc1ccc2[nH]c(O)c(N=NC(=O)c3oc4ccccc4c3C)c2c1`, the growth was 57.1%.
